Experiments:
Assay in all cases: log2 ratio of Biotin-Ahx-Ub-VS probe labelling (fragment/DMSO); higher = less target engagement (more negative = stronger competition), active = hit call of the paper (q ≤ 0.05, log2 ratio ≤ -1)
Conditions in all cases: compound concentration: 200 uM; treatment time: 3 h
USP19 = molecular target: T1, USP19 (UniProt O94966)
T1 sequence (whole entry): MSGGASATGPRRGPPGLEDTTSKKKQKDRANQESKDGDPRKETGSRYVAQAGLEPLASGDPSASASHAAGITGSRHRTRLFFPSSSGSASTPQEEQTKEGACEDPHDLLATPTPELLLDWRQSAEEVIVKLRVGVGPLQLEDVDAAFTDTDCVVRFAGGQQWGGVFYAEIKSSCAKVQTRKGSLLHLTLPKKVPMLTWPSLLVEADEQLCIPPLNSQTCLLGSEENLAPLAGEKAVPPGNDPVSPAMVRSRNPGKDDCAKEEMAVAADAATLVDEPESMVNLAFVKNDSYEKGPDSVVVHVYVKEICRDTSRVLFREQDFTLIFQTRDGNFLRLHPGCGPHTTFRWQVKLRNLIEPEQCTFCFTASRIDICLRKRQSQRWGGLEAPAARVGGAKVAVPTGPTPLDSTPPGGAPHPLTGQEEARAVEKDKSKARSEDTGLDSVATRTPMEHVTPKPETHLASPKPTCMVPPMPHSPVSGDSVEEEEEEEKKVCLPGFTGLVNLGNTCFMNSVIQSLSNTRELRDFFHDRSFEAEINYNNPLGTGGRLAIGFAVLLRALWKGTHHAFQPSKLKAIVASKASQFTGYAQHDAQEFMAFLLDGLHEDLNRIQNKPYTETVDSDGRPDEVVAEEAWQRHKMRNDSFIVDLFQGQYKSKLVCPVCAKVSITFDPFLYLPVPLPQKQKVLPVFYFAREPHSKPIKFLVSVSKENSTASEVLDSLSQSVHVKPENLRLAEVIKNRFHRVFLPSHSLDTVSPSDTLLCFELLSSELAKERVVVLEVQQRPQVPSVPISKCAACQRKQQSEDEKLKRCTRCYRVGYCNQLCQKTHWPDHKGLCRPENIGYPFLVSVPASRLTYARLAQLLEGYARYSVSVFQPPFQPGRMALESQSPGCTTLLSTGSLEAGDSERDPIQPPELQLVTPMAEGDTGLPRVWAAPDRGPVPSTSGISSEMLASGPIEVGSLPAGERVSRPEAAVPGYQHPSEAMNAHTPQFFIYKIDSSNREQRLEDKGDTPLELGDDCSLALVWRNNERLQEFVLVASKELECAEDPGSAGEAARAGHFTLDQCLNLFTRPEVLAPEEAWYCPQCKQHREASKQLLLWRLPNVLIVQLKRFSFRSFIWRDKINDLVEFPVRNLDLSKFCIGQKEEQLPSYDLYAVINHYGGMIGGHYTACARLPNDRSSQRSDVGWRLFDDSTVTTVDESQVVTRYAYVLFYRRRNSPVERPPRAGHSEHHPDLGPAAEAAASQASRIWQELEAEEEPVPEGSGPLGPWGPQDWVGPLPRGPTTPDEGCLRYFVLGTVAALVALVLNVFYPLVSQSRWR
Procedure, shortened: (§1)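 The table lists average log2 ratios of fragment over vehicle, from an unpaired t-test on global-median-normalised Spectronaut label-free quantities. Proteins with ≥2 unique peptides were used. Samples were HEK293T lysate (495 µg) treated in triplicate with fragment at 200 µM or vehicle for 3 h, then with Biotin-Ahx-Ub-VS (0.5 µM final) for 1 h, with labelled DUBs NeutrAvidin-enriched and run by diaPASEF LC-MS/MS.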

USP22 = molecular target: T2, USP22 (UniProt Q9UPT9)
T2 sequence (whole entry): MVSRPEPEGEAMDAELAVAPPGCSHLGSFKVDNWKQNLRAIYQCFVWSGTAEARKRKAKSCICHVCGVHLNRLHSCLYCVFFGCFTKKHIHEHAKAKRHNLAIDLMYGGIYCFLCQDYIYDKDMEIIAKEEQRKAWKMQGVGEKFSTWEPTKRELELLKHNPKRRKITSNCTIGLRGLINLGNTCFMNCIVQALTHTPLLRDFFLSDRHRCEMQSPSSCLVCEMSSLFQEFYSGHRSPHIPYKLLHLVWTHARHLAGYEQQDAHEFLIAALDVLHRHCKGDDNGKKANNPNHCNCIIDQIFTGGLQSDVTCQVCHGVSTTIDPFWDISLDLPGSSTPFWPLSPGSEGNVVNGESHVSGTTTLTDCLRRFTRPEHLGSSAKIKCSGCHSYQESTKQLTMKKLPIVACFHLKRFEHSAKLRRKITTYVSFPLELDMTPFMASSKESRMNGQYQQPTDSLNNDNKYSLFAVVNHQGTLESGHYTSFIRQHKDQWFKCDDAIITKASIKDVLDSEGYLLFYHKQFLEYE
Procedure, shortened: as §1

USP24 = USP24 (UniProt Q9UPU5)
Procedure, shortened: as §1

USP25 = molecular target: T3, USP25 (UniProt Q9UHP3)
T3 sequence (whole entry): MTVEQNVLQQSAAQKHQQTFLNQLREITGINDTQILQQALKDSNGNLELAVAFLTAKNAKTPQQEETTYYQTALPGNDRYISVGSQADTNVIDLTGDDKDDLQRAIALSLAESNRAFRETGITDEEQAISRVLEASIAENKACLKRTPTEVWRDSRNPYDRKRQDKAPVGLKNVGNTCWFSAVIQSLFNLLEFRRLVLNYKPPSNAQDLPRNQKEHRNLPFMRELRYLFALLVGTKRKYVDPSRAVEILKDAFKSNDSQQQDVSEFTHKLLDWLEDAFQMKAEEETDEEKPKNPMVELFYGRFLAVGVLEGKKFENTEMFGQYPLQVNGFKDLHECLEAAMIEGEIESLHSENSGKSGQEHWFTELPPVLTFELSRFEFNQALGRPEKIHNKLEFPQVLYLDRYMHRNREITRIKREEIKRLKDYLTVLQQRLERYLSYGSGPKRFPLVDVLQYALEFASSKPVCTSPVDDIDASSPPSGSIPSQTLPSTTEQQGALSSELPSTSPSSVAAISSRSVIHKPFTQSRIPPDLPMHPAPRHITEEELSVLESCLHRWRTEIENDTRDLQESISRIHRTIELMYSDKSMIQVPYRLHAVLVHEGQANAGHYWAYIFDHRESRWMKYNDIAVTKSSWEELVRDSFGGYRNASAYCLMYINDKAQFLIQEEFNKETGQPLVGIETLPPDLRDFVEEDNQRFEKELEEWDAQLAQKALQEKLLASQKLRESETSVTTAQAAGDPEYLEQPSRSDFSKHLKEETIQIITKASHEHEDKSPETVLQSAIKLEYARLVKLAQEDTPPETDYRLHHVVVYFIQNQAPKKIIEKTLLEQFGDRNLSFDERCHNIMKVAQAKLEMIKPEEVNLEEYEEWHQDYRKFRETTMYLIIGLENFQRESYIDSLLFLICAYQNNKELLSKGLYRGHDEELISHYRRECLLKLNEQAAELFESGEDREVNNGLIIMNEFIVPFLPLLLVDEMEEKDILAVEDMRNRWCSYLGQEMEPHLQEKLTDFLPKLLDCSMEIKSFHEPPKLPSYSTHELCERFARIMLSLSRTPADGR
Procedure, shortened: as §1

USP28 = molecular target: T4, USP28 (UniProt Q96RU2)
T4 sequence (whole entry): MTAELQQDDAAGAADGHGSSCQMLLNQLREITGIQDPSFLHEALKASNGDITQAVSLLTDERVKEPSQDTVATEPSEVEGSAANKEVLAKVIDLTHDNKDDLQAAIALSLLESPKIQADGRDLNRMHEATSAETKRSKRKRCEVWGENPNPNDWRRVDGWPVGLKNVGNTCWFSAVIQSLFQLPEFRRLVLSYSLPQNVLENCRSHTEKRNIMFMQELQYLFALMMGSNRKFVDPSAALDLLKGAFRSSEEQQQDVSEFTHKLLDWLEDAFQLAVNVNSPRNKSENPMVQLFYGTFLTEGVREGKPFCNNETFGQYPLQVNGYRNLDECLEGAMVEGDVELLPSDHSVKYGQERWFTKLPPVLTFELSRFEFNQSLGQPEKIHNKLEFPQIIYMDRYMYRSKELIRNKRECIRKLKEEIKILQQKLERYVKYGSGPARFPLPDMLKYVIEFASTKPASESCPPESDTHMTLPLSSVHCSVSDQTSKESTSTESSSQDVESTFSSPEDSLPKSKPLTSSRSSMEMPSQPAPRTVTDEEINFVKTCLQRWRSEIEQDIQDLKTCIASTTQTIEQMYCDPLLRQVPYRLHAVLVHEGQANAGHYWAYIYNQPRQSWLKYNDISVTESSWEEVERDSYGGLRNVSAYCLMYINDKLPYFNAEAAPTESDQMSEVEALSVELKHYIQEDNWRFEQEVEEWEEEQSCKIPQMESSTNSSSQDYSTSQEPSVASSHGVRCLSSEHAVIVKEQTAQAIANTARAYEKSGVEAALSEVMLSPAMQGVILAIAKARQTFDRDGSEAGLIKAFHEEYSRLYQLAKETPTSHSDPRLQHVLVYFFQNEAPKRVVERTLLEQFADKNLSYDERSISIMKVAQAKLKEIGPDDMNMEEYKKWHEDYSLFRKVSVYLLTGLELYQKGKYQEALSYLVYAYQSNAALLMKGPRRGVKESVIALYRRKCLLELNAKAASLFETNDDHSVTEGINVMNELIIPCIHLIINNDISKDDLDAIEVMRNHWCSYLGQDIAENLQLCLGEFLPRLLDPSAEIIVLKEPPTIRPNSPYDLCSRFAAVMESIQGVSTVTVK
Procedure, shortened: as §1

Measured: log2 ratio of Biotin-Ahx-Ub-VS probe labelling

Sequence of USP24 (Q9UPU5 whole entry): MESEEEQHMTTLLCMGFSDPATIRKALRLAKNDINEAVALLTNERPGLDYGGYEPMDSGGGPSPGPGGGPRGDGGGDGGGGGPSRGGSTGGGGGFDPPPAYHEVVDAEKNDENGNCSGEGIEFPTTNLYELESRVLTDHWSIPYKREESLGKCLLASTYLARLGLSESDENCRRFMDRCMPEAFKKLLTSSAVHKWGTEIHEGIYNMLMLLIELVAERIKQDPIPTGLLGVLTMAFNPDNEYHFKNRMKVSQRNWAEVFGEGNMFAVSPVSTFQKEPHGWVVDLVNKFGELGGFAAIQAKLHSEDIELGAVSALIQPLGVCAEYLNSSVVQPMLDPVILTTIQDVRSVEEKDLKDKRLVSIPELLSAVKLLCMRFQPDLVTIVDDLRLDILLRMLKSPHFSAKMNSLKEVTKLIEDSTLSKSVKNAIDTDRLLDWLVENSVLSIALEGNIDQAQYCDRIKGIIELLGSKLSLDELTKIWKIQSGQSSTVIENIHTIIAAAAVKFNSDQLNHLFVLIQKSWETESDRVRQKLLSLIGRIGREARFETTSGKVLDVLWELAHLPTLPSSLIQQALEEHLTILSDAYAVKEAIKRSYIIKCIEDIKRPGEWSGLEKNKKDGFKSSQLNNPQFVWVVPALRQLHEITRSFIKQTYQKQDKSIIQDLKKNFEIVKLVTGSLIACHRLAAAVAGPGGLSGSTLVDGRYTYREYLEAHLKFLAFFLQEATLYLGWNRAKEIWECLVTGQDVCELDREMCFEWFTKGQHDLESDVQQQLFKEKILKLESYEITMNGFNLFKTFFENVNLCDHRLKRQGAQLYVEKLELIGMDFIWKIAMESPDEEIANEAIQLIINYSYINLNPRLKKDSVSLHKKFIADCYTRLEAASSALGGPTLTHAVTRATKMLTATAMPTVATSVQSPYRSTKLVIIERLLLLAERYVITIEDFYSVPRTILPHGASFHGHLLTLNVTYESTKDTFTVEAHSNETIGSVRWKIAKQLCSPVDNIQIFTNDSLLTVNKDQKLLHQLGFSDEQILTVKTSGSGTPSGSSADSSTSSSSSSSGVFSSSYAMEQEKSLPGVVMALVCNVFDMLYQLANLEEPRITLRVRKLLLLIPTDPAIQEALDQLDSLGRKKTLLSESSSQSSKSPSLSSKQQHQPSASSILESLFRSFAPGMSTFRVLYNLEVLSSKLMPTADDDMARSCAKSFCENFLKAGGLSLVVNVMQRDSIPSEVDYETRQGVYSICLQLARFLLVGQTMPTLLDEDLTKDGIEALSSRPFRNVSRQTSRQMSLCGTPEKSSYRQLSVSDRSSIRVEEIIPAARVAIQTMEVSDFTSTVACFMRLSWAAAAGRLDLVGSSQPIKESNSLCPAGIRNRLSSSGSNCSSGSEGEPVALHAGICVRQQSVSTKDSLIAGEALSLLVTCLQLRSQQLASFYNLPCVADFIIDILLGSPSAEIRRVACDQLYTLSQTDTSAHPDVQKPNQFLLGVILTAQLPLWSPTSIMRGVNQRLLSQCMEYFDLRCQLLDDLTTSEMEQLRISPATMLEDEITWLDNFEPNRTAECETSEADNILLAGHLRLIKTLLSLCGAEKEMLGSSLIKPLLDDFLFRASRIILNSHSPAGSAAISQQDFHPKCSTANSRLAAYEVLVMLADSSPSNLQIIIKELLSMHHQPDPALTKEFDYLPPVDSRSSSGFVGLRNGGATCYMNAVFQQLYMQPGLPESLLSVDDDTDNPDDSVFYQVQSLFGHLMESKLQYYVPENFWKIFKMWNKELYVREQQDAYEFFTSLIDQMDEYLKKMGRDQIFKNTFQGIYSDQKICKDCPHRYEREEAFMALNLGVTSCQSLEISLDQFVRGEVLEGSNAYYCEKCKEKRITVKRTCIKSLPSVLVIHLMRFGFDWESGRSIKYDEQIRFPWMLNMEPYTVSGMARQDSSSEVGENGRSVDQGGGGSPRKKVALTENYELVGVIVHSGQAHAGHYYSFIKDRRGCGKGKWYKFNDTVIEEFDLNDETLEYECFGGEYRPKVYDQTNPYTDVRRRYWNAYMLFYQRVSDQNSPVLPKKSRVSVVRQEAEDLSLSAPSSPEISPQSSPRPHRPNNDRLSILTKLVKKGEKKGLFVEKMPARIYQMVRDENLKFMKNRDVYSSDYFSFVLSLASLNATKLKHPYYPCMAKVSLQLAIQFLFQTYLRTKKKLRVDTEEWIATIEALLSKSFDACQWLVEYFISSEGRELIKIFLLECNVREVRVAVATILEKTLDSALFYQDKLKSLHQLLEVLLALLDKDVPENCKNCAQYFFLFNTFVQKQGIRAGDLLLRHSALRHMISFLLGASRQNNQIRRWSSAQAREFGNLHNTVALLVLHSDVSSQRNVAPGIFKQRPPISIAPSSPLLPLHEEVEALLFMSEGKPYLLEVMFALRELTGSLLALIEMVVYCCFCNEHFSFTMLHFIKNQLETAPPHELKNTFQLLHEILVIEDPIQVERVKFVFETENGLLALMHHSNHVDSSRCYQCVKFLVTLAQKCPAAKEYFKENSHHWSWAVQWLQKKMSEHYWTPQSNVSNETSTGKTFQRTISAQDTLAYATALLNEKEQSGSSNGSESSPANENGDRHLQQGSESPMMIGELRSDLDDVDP

O=C(CCl)N(Cc1ccsc1)C1CC1
inactive: USP19 -0.0676 | USP22 0.255 | USP24 -0.704 | USP25 -0.45 | USP28 -0.283

Reference: the supplement of paper PMC11732987, “Enantioselective OTUD7B fragment discovery through chemoproteomics screening and high-throughput optimisation” (Communications Chemistry, 2025)
